Rows were chosen to be rich in hits. Some 3.2% of all compounds tested hit in one or more screens of this group.
USP1 inh = blocks the human USP1/UAF1 deubiquitinase complex; AID 743255; 390,000 tested, 0.23% active; recombinant USP1/UAF1, Ub-Rhodamine cleavage fluorescence; O94782; Potency, µM (titrated, usually from 57.1 µM), for the others: at the highest dose activity change, negative = inhibition, most hits filed as inhibitors; note: potency is the fitted concentration of half-maximal effect; nearly all actives have a fitted effect of over 60% in size
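High-throughput fluorogenic screen: 1nM USP1/UAF1 complex, Ub-Rho substrate 150nM final, 50mM HEPES pH 7.8 with 0.5mM EDTA, 0.1 mg/ml BSA, 1mM TCEP and 0.01% Tween-20.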
GALK inh = galactokinase (human) inhibition. Purified GALK, Kinase-Glo residual ATP luminescence. 270,000 tested, 0.007% active. Potency, µM (series often up to 57.5 µM), for the others: at the highest dose activity change, negative = inhibition, actives largely listed as inhibitors; note: potency is the fitted concentration of half-maximal effect
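ATP-depletion format; final 35 uM ATP, 100 uM D-galactose, 5 nM enzyme; pH 8.0 HEPES/Mg2+ buffer; 60 min RT; luminescence read 10 min after detection reagent.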
USP2a block = inhibitors of human ubiquitin-specific protease USP2a | O75604 | USP2 core, Ub-CHOP2 coupled fluorogenic reporter, 485/531 | Potency, µM (top dose mostly 38.3 µM), inactives show top-dose activity change, negative = inhibition, usual class: inhibitors | 330,000 tested, 0.01% active | AID 463254;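 note: potency is the fitted concentration of half-maximal effect; plate controls were DMSO wells for no effect and full inhibition by NEM control for full effect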
Target sequence (O75604 whole entry, looked up): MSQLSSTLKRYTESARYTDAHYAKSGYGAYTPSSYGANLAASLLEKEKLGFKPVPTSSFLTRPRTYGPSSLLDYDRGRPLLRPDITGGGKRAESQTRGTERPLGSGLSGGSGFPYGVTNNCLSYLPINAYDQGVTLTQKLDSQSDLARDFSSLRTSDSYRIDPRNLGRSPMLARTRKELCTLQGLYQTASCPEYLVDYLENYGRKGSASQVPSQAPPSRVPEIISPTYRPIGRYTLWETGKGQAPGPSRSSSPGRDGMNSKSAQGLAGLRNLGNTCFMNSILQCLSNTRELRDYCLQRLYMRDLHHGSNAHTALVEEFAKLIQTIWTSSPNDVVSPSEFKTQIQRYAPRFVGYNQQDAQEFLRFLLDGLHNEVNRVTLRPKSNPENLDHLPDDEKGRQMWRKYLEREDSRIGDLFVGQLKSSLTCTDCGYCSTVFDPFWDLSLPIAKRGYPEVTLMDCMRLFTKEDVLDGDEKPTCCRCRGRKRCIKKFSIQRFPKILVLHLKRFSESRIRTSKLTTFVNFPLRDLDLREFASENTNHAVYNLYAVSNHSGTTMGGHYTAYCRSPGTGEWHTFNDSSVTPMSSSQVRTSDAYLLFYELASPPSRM
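Deubiquitinase activity read as fluorescence (485/531 nm) after Ub-CHOP2 cleavage activates the enterokinase reporter on its substrate; USP2 core 10nM, Ub-CHOP2 and substrate 25nM each, 30min compound preincubation then 60min RT; data normalized to NEM, curves fitted.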
FBPA coupling cs = coupling enzyme interference in Giardia aldolase counter-screen; 290,000 tested, 0.67% active; coupling enzyme system counterscreen, AmpLite Red fluorescence; activity change, negative = inhibition, % at 58.2 µM, hits read low; in the data active = activity change below about -30%
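Counterscreen lacking aldolase: glyceraldehyde-3-phosphate coupling-enzyme reagent preincubated 10 min at RT with compound (at 57.5 uM final), then substrate/coupling system with AmpLite Red added; fluorescence read at 525/598 nm after 20 min RT.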
VDR inhibitor = inhibitors of human vitamin D receptor. P11473. VDR-SRC2-3 peptide fluorescence polarization, 2 h. Potency, µM, inactives show max response, negative = inhibition, usual class: inhibitors. 400,000 tested, 0.93% active. AID 504847; note: potency is the fitted concentration of half-maximal effect
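The screen uses fluorescence polarization to detect compounds that interfere with recruitment of the SRC2-3 coactivator peptide to VDR; plates are read after 2 h at room temperature.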
PLK1 PBD inh = PLK1 (human) polo-box domain binding inhibition. P53350. Plk1 PBD binding of FITC phosphopeptide, fluorescence polarization. Potency, µM, for inactives: max response, negative = inhibition, usual class: inhibitors. 360,000 tested, 2.8% active; note: potency is the fitted concentration of half-maximal effect; series mostly up to about 57 µM; nearly all actives have a fitted effect of over 65% in size
The depositor's hits bear a star; ? = inconclusive; nt = no result shown; ! = repeats disagree. Unless noted, calls come from the whole dose curve; as a rule, active = well fitted curve in the direction sought with a large enough effect; inconclusive = small, poorly fitted or top-dose-only effect, or another doubt; inactive = no such curve, though single readings can be large; an effect the other way counts as inactive or inconclusive. Unless noted, % is set by controls: 0 for no effect and ±100 for the full control effect.

SMILES | USP1 inh | GALK inh | USP2a block | FBPA coupling cs | VDR inhibitor | PLK1 PBD inh
Cc1ccccc1/[N+]([O-])=C/c1cccs1 | -3% | -7% | 3% | 4 | -15% | -18%
O=C(CSc1nnnn1-c1ccc(O)cc1)NC1CCCCC1 | -21% | -2% | 1% | 6 | 4% | 0%
CCCc1sc(N2CCCC(C(N)=O)C2)nc1-c1ccccc1 (stereo unspecified) | -25% | nt | 1% | 0 | 79µM* | 24µM*
COc1ccc(C(C)=O)cc1CSc1ccccn1 | -1% | 1% | -1% | 3 | 9% | -7%
NC(=O)c1c(NC(=O)C2CCCO2)sc2c1CCCCC2 (stereo unspecified) | -24% | 1% | -1% | -10 | ? | 11µM*
CN1c2cccc3cccc(c23)N(C)C1(C)C | ? | 0% | 0% | -33* | -10% | -7%
CN(C(=O)COC(=O)CSc1ccc([N+](=O)[O-])cc1)c1ccccc1 | -2% | nt | -2% | nt | 89µM* | 13µM*
NC(=O)CC(NC(=O)c1ccccc1)c1ccc(N2CCN(c3ccc(F)cc3)CC2)c([N+](=O)[O-])c1 (stereo unspecified) | 15% | nt | -3% | -1 | 3% | -10%
C[C@H]([C@H](C)N1CC(=O)NC(=O)C1)N1CC(=O)NC(=O)C1 | nt | nt | nt | 1 | 45µM* | nt
O=S(=O)(c1ccc(=S)[nH]c1)N1CCCCCC1 | -6% | nt | 2% | nt | ? | ?
CCCCCCCCCCOC(=O)C[N+](C)(C)C/C=C(/C)Cl | -12% | 0% | -1% | -2 | -25% | 30µM*
COc1cc(/C=C(\C#N)C(=O)Nc2ccccc2C(=O)O)cc(Cl)c1OC | -27% | 10% | -6% | -2 | ? | 21µM*
Nc1nc2c(s1)COc1ccccc1-2 | -17% | 0% | 8% | -1 | ? | 19µM*
c1ccc(CCNc2ccnc3cc4ccccc4cc23)cc1 | ? | -1% | -1% | -44* | 1% | -9%
CC(=O)c1cc(NC(=O)c2cccc(C(F)(F)F)c2)c(=O)oc1C | 1% | -3% | 0% | 2 | ? | 24µM*
CCC1CCCCN1C(=O)c1cc(COc2ccc3ncccc3c2)on1 (stereo unspecified) | -11% | -3% | 3% | 3 | 0% | 2%
O=C1NC(=O)/C(=C\c2ccc(Sc3ccc(Cl)cc3)o2)N1 | -13% | 0% | 3% | 1 | -3% | ?
Fc1ccccc1NC(=S)Nn1cnnc1 | -5% | -4% | 0% | nt | ? | 6.7µM*
Cc1c(Cl)cccc1NC(=S)Nc1ccc2[nH]c(=O)[nH]c2c1 | -17% | -2% | 8% | -8 | -3% | ?
CC(=O)NNC(=S)NC(=O)c1cccc([N+](=O)[O-])c1 | -3% | 0% | 3% | 1 | ? | 24µM*
O=C(c1cc(-c2ccc(Br)cc2)on1)N1CCc2ccccc2C1 | 4% | 0% | 0% | 0 | ? | 34µM*
Cn1c(=O)c2cc(NC(=S)NC3CCCCC3)ccc2n1Cc1cccc(C(F)(F)F)c1 | nt | nt | nt | nt | nt | -7%
CCOC(=O)C(NC(C)=O)(N1CCc2ccccc2C1)C(F)(F)F (stereo unspecified) | -14% | 6% | 0% | 2 | -7% | -3%
COc1ccc(N2CC(C(=O)Nc3nnc(SCC(=O)NC4CCCC4)s3)CC2=O)cc1 (stereo unspecified) | -9% | -2% | 1% | nt | ? | ?
CCOC(=O)N1CCN(S(=O)(=O)c2cc([N+](=O)[O-])ccc2C)CC1 | -20% | -1% | 4% | 1 | 11% | -4%
SMILES | USP1 inh | GALK inh | USP2a block | FBPA coupling cs | VDR inhibitor | PLK1 PBD inh
CCn1nc(C(=O)OCC(=O)Nc2nc(-c3ccc(OC)cc3)cs2)c2ccccc2c1=O | -31% | 1% | 0% | 5 | -6% | 27µM*
Cc1ccc(-n2nnc3ccccc3c2=O)cc1C | -6% | 0% | 2% | 1 | 6% | -6%
CC1=C(C)/C(=N\OS(=O)(=O)c2ccc(C)cc2)C=CC1=O | -5% | -1% | 0% | -85* | 28µM* | ?
COc1ccc(C(=O)/C=C/c2ccc(OCc3ccccc3)cc2)cc1CSCC(=O)O | -23% | -3% | 0% | nt | ? | 24µM*
O=c1oc(Nc2ccccc2F)nc2ccccc12 | -6% | 3% | 5% | 1 | 8% | -3%
CCOC(=O)C1CCN(S(=O)(=O)c2ccc3c(c2)CC(C)N3C(=O)C2CC2)CC1 (stereo unspecified) | -21% | -7% | 2% | 2 | -2% | -5%
Cc1ccc2cc(C3CC(c4cccs4)=NN3S(C)(=O)=O)c(Cl)nc2c1 (stereo unspecified) | -18% | 5% | -1% | 0 | 0% | 4%
O=C(Cc1ccccc1)NCC(=O)OCc1ccc([N+](=O)[O-])cc1 | -3% | 0% | -1% | 2 | -13% | -11%
COc1ccc2[nH]c(=O)c(CN(CC3CCCO3)C(=O)Nc3ccc(F)cc3)cc2c1 (stereo unspecified) | -11% | 1% | -1% | 6 | -22% | -9%
CC(C(=O)O)n1c(-c2ccn[nH]2)n[nH]c1=S (stereo unspecified) | -16% | -2% | 3% | 1 | ? | 15µM*
Cc1cc(Cl)ccc1C(=O)C1CCCN(C(=O)c2ccoc2)C1 (stereo unspecified) | -10% | 7% | 0% | 2 | -2% | 0%
CC1(C)C2CCC1(C)C(OC(=O)CNc1ccccc1)C2 (stereo unspecified) | -30% | -1% | 0% | 3 | -13% | 19µM*
COc1cc(CCc2ccccc2)c(C(=O)O)c(O)c1CC=C(C)C | -20% | nt | nt | nt | -10% | 27µM*
CSCCC(NC(=O)c1ccc([N+](=O)[O-])cc1Cl)C(=O)OCC(=O)NC1CCCC(C)C1C (stereo unspecified) | -8% | -1% | 0% | 2 | -7% | -9%
CCOC(=O)CSc1c(-c2cccs2)[nH]c2ccccc12 | ? | nt | -9% | -8 | ? | -19%
Cc1ccccc1NCc1ccccc1O | -26% | 1% | 1% | -33* | 10% | -6%
CCCCn1c(N)c(N(CCOC)C(=O)c2cnccn2)c(=O)[nH]c1=O | -16% | nt | 1% | nt | -19% | 2%
CSC(SC)=C(C#N)C(=O)c1ccccc1 | 0% | nt | -1% | -3 | ? | 11µM*
Cc1cccc(NC(=O)CCN2C(=O)C3C4C=CC(C4)C3C2=O)n1 (stereo unspecified) | -11% | 0% | 0% | 0 | 0% | 12µM*
Cc1csc(SC(C)C(=O)Nc2ccc(Cl)cn2)n1 (stereo unspecified) | 2% | -1% | 2% | 0 | -3% | 27µM*
CC1CC(C)CN(C(=O)COC(=O)Cc2ccc(Cl)cc2)C1 (stereo unspecified) | -1% | 3% | 2% | 3 | 11% | -3%
